Screens deposited in PubChem BioAssay by several laboratories.
Myeloid diff MLP = induction of myeloid progenitor differentiation, primary screen, cell-based, flow cytometry, MLPCN library; calls only at 10 µM; actives 1% (n = 360,000); ER-HoxA9 myeloid progenitors, lysozyme-GFP differentiation;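 active = normalized GFP-positive differentiation at or above the plate's own cutoff, the solvent-only control mean plus 3 SD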;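 note: cells exposed to compound for four days before flow analysis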
ATG4B inh = ATG4B protease inhibitors, primary screen, biochemical, fluorescence, uHTS. ATG4B cleavage of LC3-PLA2, NBD-HPC fluorescence, 1 h. inhibition, % at 8.33 µM. actives 0.51% (n = 340,000). Cysteine protease ATG4B (Homo sapiens), Q9Y4P1. AID 504462, 2011; in the data active = inhibition above about 40%
Target sequence (Q9Y4P1 whole entry, looked up): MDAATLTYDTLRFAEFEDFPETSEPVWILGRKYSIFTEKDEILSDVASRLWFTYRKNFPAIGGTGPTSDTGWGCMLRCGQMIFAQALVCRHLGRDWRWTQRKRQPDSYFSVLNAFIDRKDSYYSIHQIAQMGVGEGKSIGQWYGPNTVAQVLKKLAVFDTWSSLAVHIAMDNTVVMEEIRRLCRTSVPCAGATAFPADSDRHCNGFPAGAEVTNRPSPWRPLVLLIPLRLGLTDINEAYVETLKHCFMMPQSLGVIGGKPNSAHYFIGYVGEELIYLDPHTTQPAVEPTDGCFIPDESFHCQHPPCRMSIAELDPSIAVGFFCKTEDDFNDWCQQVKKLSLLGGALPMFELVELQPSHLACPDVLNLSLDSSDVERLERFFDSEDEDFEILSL
M1 ag = human M1 muscarinic receptor agonists, primary screen, Fluo-8 calcium fluorescence, CHO-K1 cells, HTS. activation, % at 3 µM. actives 0.33% (n = 360,000). CHO-K1 hM1, agonist mode; 0% DMSO, 100% acetylcholine EC100. AID 588814, 2011;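 active = activation above the run's mean compound activation plus 3 SD, cut at about 16% in these data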;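 note: peak over basal fluorescence ratio within a 140 s kinetic read after compound addition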
CHRM1 antagonist = human M1 muscarinic receptor antagonists, primary screen, CHO-K1 cells, Fluo-8 calcium fluorescence, 1536-well. CHO-K1 hM1, ACh EC80 antagonist. inhibition, % at 3 µM. actives 1.3% (n = 360,000). AID 588852, 2011;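 active = percent inhibition above its own plate's cutoff, namely the mean of that plate's compound wells plus 3 SD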;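 note: peak over basal fluorescence ratio during 140 s after agonist addition; 0% = ACh EC80 plus DMSO and 100% = DMSO alone without agonist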
SKN-1 inh = suppressors of acrylamide-induced Pgst-4::GFP reporter in worms, primary screen, SKN-1 inhibitor project, whole organism, uHTS, GFP/RFP fluorescence ratio, strain VP596. C. elegans VP596 Pgst-4::GFP/RFP ratio, 24 h. actives 0.49% (n = 360,000). inhibition, % at 21.8 µM. AID 624304, 2012;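 active = interference check ratio from 0.5 to 1.5 plus GFP to RFP signal ratio inhibition reaching or exceeding a fixed threshold, cut at about 30% in these data, passing the limit was not always enough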
M1 PAM = human M1 muscarinic receptor positive allosteric modulators, primary screen, CHO-K1 cells, Fluo-8 calcium fluorescence, 1536-well | activation, % at 3 µM | CHO-K1 hM1, ACh EC20; 0% = ACh EC20, 100% = maximal ACh | actives 0.088% (n = 360,000) | AID 588819, 2011 | Muscarinic acetylcholine receptor M1 (Homo sapiens), P11229; in the data active = activation above about 19%, passing the limit was not always enough
Numbers without * were called inactive; i = inactive; x = no result given; + = active, no number. A selection: hits, their analogues and other compounds. The true share with any hit is near 3.5%.

SMILES	Myeloid diff MLP	ATG4B inh	M1 ag	CHRM1 antagonist	SKN-1 inh	M1 PAM
Cc1ccc(N2C(=O)CSC23C(=O)Nc2ccccc23)cc1 (stereo not drawn)	i	0	-5	41*	1	-19
COc1ccc(-c2cc(C(=O)N(C)Cc3nc4ccccc4c(=O)[nH]3)c3ccccc3n2)cc1OC	i	-16	0	33*	4	-12
COc1ccc(Nc2nnc(SCC(=O)/C=C3/N(C)c4ccccc4C3(C)C)s2)cc1	i	-5	-7	12	37*	-11
Cc1cccc(-n2c(C)n[nH]c2=S)c1	i	-2	-2	-18	0	3
CCOC(=O)C1CCCN(C(=S)Nc2ccc(Nc3ccccc3)cc2)C1 (stereo not drawn)	i	2	78*	80*	5	-26
O=C(c1ccco1)N1CCN(C2c3ccccc3-c3ccccc32)CC1	i	13	-5	-16	-3	11
COc1ccc(N(Cc2cc3cccc(C)c3[nH]c2=O)S(=O)(=O)c2ccc(OC)cc2)cc1	+	-7	-2	-1	0	6
Cc1ccc(NC(=O)CN2C(=O)NC3(CCCCC3)C2=O)cc1S(=O)(=O)N1CCOCC1	i	3	-1	-14	-5	11
CC(C)CNC(=O)C(=O)NCC1OCCCN1S(=O)(=O)c1ccc2c(c1)OCCO2 (stereo not drawn)	i	-3	-2	-8	3	5
OC(C#CCCN1CCCCC1)(c1ccccc1)C1CCCCC1 (stereo not drawn)	i	-1	-7	97*	-10	-25
CC(C)/C=C/CN1CCC(Oc2ccc(C(=O)N3CCCC3)cc2)CC1	i	x	-4	14	-3	-7
CSc1nc(-c2ccco2)cc(C(F)(F)F)c1C#N	i	2	-2	-6	7	1
CC(=O)OCCN(Cc1ccccc1)Cc1ccc2c(c1)OCO2	i	8	-9	-2	1	-1
Cc1nn(C)c(C)c1CNC(=O)c1cnn2c1NC(c1ccccc1)CC2C(F)(F)F (stereo not drawn)	i	-11	-6	-3	9	5
Cc1cc(C(=O)Nc2ccon2)ccc1[N+](=O)[O-]	i	-9	-2	-6	4	7
CCOC(=O)C1CCCN(C(=O)Nc2c(-c3ccccc3)noc2C)C1 (stereo not drawn)	i	9	31*	2	-24	-6
Cc1ccc(Nc2nc(-c3ccc(S(=O)(=O)N4CCCC4)cc3)cs2)cc1C	i	-1	-3	-5	5	3
COc1ccc(/C=C2\SC(=O)N(CCNC(=O)Cn3[nH]c(=O)c4ccccc4c3=O)C2=O)cc1	i	-5	-2	-3	3	1
COc1ccc2c(COC(=O)CCS(=O)(=O)c3ccc(C)cc3)cc(=O)oc2c1	i	-9	-1	-19	15	9
N=c1c(S(=O)(=O)c2ccccc2)cc2c(=O)n3ccccc3nc2n1C1CCCC1	+	-1	13	22	7	0
CN1C[C@@H]2C(c3ccccc3)C3(c4ccc(C#N)cc4)CC2(C3)[C@H]1c1ccccc1 (stereo partly drawn)	i	-3	-10	0	6	-4
COC(=O)c1ccc(CN2CCC(Oc3cccc(C(=O)N4CCOCC4)c3)CC2)cc1	i	-3	18*	84*	-9	-18
Cc1cccc(NC(=S)N2CCN(Cc3ccccc3)CC2)c1C	i	-12	23*	3	1	-1
N=c1c2c3c(sc2nc2n1CCCCC2)CCCCC3	i	-6	-4	92*	19	-21
Cc1ccc(C(C)C)c(OCC(O)CN(C)Cc2ccccc2)c1 (stereo not drawn)	i	-2	-2	12	1	-9
SMILES	Myeloid diff MLP	ATG4B inh	M1 ag	CHRM1 antagonist	SKN-1 inh	M1 PAM
CCCCn1c(N)c(N(CC(C)C)C(=O)c2oc3ccc(Br)cc3c2C)c(=O)[nH]c1=O	i	-3	-2	-13	-2	2
CC1(C(=O)Nc2cccc(C(F)(F)F)c2)Cc2c(-c3ccccc3)ccnc2O1 (stereo not drawn)	i	x	-3	-16	12	8
CC(=O)Nc1cccc(NC(=O)CSc2ncc(-c3ccc(Cl)cc3)n2Cc2ccco2)c1	i	-16	6	26*	-5	-19
CCCOc1ccc(OC(=O)c2ccc(Br)o2)cc1	i	4	45*	17	4	-8
O=C(CCCCCn1c(=S)[nH]c2cc3c(cc2c1=O)OCO3)N1CCN(C2CCCCC2)CC1	i	31	-4	37*	1	-18
O=C1NC[C@H](Cc2ccccc2)N(C[C@@H]2CCCN2C[C@H](Cc2ccc(O)cc2)N2C[C@H](Cc3ccccc3)N(CCc3ccccc3)C(=O)C2=O)C1=O	i	x	x	x	3	x
COc1ccc(CC(=O)Nc2nc(-c3ccc(OC)c(OC)c3)cs2)cc1OC	i	-9	16*	-5	-3	6
CCCCSc1nnc(CSc2ncccn2)n1C	i	4	-1	-11	-9	11
C(=C\c1ccccc1)/CN1CCN(C(c2cc3ccccc3o2)c2nnnn2C2CCCCC2)CC1 (stereo not drawn)	i	x	6	-11	12	3
CCC(=O)N1CCCc2cc(S(=O)(=O)CCC(=O)Nc3ccccc3C)ccc21	i	5	-2	-3	19	1
Clc1ccc(OCc2nc(-c3ccncc3)no2)c(Br)c1	i	-5	-3	-9	51*	4
Cc1ccccc1C(=O)NC(=S)Nc1ccccc1C(F)(F)F	i	15	-1	5	6	1
Cc1nc(N2CCCCC2)nc(N2CCCCC2)c1C=O	i	9	-9	10	16	0
c1ccc(C2(Cn3ccc4ccccc43)OCCO2)cc1	i	9	2	2	44*	9
Cc1cccc(C(=O)N(Cc2cccs2)C2CCS(=O)(=O)C2)c1 (stereo not drawn)	i	-7	-2	10	36*	-3
CCCCC1(C2CCCC2)NC(=O)NC1=O (stereo not drawn)	i	-2	-4	-5	8	7
